A short description of experiment [1]: A CellTox Green Cytotoxicity Assay to monitor cytotoxicity in HepG2 cells - 0 hour (AID 1224882). Also: nearly all actives have a fitted effect of over 35% in size. Summed up:
(§1)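 First, HepG2 cells (600/well) mixed with reagent were plated; second, after 5 h at 37 C they received compounds via pintool; third, fluorescence was measured at 0 h through 40 h at 8 h intervals.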

The nature of experiment [2]: A CellTox Green Cytotoxicity Assay to monitor cytotoxicity in HepG2 cells - 32 hour (AID 1224883). Also: nearly all actives have a fitted effect of over 50% in size. Also: potency is read from the fitted curve at half-maximal effect. In short, it runs like this: as §1
The nature of experiment [3]: A CellTox Green Cytotoxicity Assay to monitor cytotoxicity in HEK293 cells - 8 hour (AID 1224884). Also: nearly all actives have a fitted effect of over 35% in size. Also: potency is read from the fitted curve at half-maximal effect. In short, it runs like this:
(§2)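 Dead-cell fluorescence measured kinetically: asymmetric cyanine dye, HEK293, 600 cells/well, 5 h settle, 23 nL cpd/DMSO, 37 C, reads 0–40 h every 8 h.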

Experiment [4] is described as follows: qHTS RealTime-Glo MT Cell Viability Assay in HEK293 cells - 24 hour (AID 1224886). Also: nearly all actives have a fitted effect of over 50% in size. Also: potency is read from the fitted curve at half-maximal effect. Summed up: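 Assay medium contained NanoLuc luciferase plus cell-permeant prosubstrate, added with HEK293 cells at 600 cells/well. After 5 h at 37 C/5% CO2 compounds were added; plates stayed at 37 C for 40 h with serial luminescence reads.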
(Quantitative high-throughput screening tests each substance at several concentrations.)

Experiment [5] can be described thus: qHTS RealTime-Glo MT Cell Viability Assay in HEK293 cells - 8 hour (AID 1224887). Also: nearly all actives have a fitted effect of over 50% in size. Also: potency is read from the fitted curve at half-maximal effect. In short, it runs like this: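 600 HEK293 cells per well, dispensed already mixed with RealTime-Glo MT reagents. Compound dosing came 5 h later. The same wells were read for luminescence at 0, 8, 16, 24, 32 and 40 h of exposure at 37 C.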
A short description of experiment [6]: A CellTox Green Cytotoxicity Assay to monitor cytotoxicity in HEK293 cells - 16 hour (AID 1224888). Also: nearly all actives have a fitted effect of over 35% in size. Also: potency is read from the fitted curve at half-maximal effect. Summed up: as §2
Experiment [7] is described as follows: qHTS RealTime-Glo MT Cell Viability Assay in HepG2 cells - 0 hour (AID 1224889). Also: nearly all actives have a fitted effect of over 50% in size. In short, it runs like this: (§3)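 qHTS, HepG2, 600 cells/well, RealTime-Glo (NanoLuc + prosubstrate) added with cells; 5 h preincubation; DMSO compound addition; 37 C; luminescence at 0/8/16/24/32/40 h.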
Experiment [8] in a line: A CellTox Green Cytotoxicity Assay to monitor cytotoxicity in HepG2 cells - 8 hour (AID 1224890). Also: nearly all actives have a fitted effect of over 45% in size. Also: potency is read from the fitted curve at half-maximal effect. In short, it runs like this: as §1
Experiment [9] can be described thus: qHTS assay to identify small molecule antagonists of the estrogen receptor alpha (ER-alpha) signaling pathway using the BG1 cell line in the presence of 0.1 nM 17-beta-estradiol - cell viability counter screen (AID 1259241). Also: nearly all actives have a fitted effect of over 40% in size. Summed up: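 Viability in VM7Luc4E2 cells after 22 hr compound exposure under 0.1 nM 17beta-estradiol stimulation, by CellTiter-Fluor.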

Experiment [10] in a line: qHTS assay to identify small molecule antagonists of the androgen receptor (AR) signaling pathway using the MDA cell line in the presence of 0.5 nM R1881 - cell viability counter screen (AID 1259242). Also: nearly all actives have a fitted effect of over 45% in size. Also: potency is read from the fitted curve at half-maximal effect. Summed up: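 qHTS format. MDA-kb2 (MMTV-luc, AR/GR responsive) + cpd + 0.5 nM R1881 final, 16 hr 37C/0% CO2 → CellTiter-Fluor 30 min → fluorescence intensity.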
In experiment [11] the target is Estrogen receptor (Homo sapiens) (UniProt P03372). The experiment is described as follows: qHTS assay to identify small molecule antagonists of the estrogen receptor alpha (ER-alpha) signaling pathway using the BG1 cell line in the presence of 0.1 nM 17-beta-estradiol (AID 1259244). Also: nearly all actives have a fitted effect of over 50% in size. Also: potency is read from the fitted curve at half-maximal effect. In short, it runs like this: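 Reporter is a stably transfected luciferase under four estrogen responsive elements in VM7Luc4E2 cells expressing native full-length ER-alpha; inhibition of 0.1 nM (final) 17beta-estradiol-driven signal over 22 h is read by luminescence.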

Experiment [12] in a line: qHTS assay to identify small molecule HDAC inhibitors (AID 1259364).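 Also: wild-type HCT-116 cells with endogenous class I/II HDAC activity; top concentration of the series differs between compounds; nearly all actives have a fitted effect of over 45% in size.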 Summed up: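 Quantitative high-throughput format: overnight-seeded HCT-116 cells got compounds for 2 hr at 37C; HDAC-Glo I/II reagent added, 30 min RT, luminescence measured.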
Experiment [13] in a line: qHTS assay to identify small molecule HDAC inhibitors - cell viability counter screen (AID 1259365). Summed up: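 Cytotoxicity was gauged in wild-type HCT-116 cells after a brief 2hr treatment with DMSO-dissolved compounds at 37C and 5% CO2, using CellTiter-Glo luminescence developed for 30min at room temperature.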
A short description of experiment [14]: qHTS assay to identify small molecule agonists of the sonic hedgehog signaling (Shh) pathway - cell viability counter screen (AID 1259366). Also: nearly all actives have a fitted effect of over 50% in size. Also: potency is read from the fitted curve at half-maximal effect. In short, it runs like this: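 Stable Gli1-Luc NIH/3T3 clone, 2,000 cells/well. Compound exposure 24hr at 37C. Read-out: CellTiter-Fluor fluorescence.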
Experiment [15] is described as follows: qHTS assay to identify small molecule antagonists of the sonic hedgehog signaling (Shh) pathway - cell viability counter screen (AID 1259367). Also: nearly all actives have a fitted effect of over 55% in size. Also: potency is read from the fitted curve at half-maximal effect. In short, it runs like this:
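Fluorescence read-out (CellTiter-Fluor, 1 hr at 37C) taken after 23 hr compound treatment of 3T3 Gli1-Luc cells stimulated with conditioned medium. Cells were seeded at 2,000 per well and pre-incubated 4 hr.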

Experiment [16] can be described thus: qHTS assay to identify small molecule agonists of the sonic hedgehog signaling (Shh) pathway (AID 1259368; calls by dose curve;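 also: NIH/3T3-derived 3T3Gli1-Luc cells carrying a stable Gli1-driven firefly luciferase reporter; series mostly up to about 92 µM; nearly all actives have a fitted effect of over 15% in size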). Summed up:
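Quantitative high-throughput format using a Gli1-driven firefly luciferase reporter line derived from NIH/3T3 cells. After a 24 hr compound treatment at 37 C and 5% CO2, luminescence reported Gli1 response element activity.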

The nature of experiment [17]: qHTS assay to identify small molecule antagonists of the sonic hedgehog signaling (Shh) pathway (AID 1259369; calls by dose curve; also: nearly all actives have a fitted effect of over 45% in size; also: potency is read from the fitted curve at half-maximal effect). Summed up: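 Stable Gli1-Luc reporter NIH/3T3 clone; quantitative HTS in stimulated mode with conditioned medium. Luminescence measured after 24hr compound treatment at 37 C.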
A short description of experiment [18]: qHTS assay to identify small molecule phospholipidosis (PLD) inducers (AID 1259344; active = well fitted curve in the direction sought with a large enough effect; an effect the other way counts as inactive or inconclusive). In short, it runs like this: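 Read-out is LipidTOX Red fluorescence (ex 595/em 615) imaged in HepG2 cells after 24 h compound exposure at 37 C, with Hoechst nuclear counterstain (ex 352/em 461) allowing per-cell normalisation.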
Experiment [19] in a line: qHTS RealTime-Glo MT Cell Viability Assay in HepG2 cells - 16 hour (AID 1224885). Also: nearly all actives have a fitted effect of over 50% in size. Also: potency is read from the fitted curve at half-maximal effect. Summed up: as §3
Experiment [20] addresses Androgen receptor (Homo sapiens) (UniProt P10275). The experiment is described as follows: qHTS assay to identify small molecule antagonists of the androgen receptor (AR) signaling pathway using the MDA cell line in the presence of 0.5 nM R1881 (AID 1259243). Also: nearly all actives have a fitted effect of over 50% in size. In short, it runs like this:
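Antagonist mode quantitative HTS in MDA-kb2 MMTV-luciferase cells, agonist R1881 at 0.5 nM final, 16 hr exposure at 37C and 0% CO2, luminescent detection.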

Structures are written as SMILES. Values joined by “and” are separate entries in the source; they are usually repeats but may differ in a detail not shown here. Equal entries are not always repeated. Records with an inconclusive call do not appear. Some compounds were tested as several samples or in several runs, with calls that do not always agree. Active and inactive are the calls of the source. Unless noted, calls follow the shape of the dose curve; as a rule, active = well fitted curve in the direction sought with a large enough effect in the repeat runs; inconclusive = weak or mixed curves; inactive = no such curve, though single readings can be large; an effect the other way counts as inactive or inconclusive.
% is scaled to controls: 0 for no effect and ±100 for the full control effect.

Sequence of Estrogen receptor (Homo sapiens) (P03372 whole entry, looked up): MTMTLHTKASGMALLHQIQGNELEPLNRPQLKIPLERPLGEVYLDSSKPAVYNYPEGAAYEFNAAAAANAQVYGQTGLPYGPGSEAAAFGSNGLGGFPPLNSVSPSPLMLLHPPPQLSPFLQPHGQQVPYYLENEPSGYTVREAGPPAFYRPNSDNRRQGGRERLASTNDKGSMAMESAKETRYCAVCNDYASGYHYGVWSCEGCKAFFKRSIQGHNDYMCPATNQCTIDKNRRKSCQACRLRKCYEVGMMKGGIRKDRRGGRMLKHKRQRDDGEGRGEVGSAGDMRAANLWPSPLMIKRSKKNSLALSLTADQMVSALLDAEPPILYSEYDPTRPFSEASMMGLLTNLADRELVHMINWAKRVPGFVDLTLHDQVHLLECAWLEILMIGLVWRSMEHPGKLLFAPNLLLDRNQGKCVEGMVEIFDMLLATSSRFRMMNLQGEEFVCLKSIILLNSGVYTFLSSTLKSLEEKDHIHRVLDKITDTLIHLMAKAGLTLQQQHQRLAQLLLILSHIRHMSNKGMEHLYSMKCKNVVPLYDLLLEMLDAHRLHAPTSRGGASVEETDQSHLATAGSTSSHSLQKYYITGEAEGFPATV
Sequence of Androgen receptor (Homo sapiens) (P10275 whole entry, looked up): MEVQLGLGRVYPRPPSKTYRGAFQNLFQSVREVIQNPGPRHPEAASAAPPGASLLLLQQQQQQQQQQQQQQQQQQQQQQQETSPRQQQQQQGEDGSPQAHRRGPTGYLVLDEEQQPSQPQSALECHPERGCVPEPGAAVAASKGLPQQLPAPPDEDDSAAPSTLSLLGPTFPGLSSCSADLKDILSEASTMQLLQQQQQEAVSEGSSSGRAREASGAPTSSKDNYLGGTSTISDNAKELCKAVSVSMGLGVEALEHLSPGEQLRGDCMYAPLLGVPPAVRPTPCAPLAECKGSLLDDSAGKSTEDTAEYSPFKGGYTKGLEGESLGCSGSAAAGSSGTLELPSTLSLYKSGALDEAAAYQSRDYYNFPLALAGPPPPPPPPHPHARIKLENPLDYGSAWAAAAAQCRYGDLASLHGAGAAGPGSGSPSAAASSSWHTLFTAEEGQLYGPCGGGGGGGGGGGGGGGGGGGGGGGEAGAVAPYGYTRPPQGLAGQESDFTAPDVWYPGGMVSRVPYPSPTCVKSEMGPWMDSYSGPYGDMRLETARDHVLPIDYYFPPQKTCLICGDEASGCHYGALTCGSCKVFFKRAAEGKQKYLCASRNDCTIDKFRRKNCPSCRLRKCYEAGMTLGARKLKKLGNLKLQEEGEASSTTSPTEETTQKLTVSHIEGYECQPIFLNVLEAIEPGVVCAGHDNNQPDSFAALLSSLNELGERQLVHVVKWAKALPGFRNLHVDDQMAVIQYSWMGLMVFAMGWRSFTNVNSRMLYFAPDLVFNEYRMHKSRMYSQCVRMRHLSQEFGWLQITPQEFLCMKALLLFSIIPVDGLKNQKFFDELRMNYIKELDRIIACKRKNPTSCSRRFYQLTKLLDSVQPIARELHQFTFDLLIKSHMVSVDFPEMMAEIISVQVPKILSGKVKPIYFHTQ

As to `CCCC1CCC(=O)CC1`, the Potency entry in experiment [1], in experiment [2], in experiment [3], in experiment [4], in experiment [5] and in experiment [6] was “inactive” in each case. Moreover, the Potency entry in experiment [7], in experiment [8], in experiment [9], in experiment [10], in [11] and in [12] was “inactive” in each case. The Potency result in experiment [13], in experiment [14], in experiment [15], in experiment [16] and in [17] was “inactive” in each case.
With `CCOC(=O)Cn1cccc1-c1nc(-c2ccc(OC)cc2)c(-c2ccc(OC)cc2)s1`, the Potency result in [1], in [2], in [3], in experiment [4], in [5] and in experiment [6] was “inactive” in each case. The Potency entry in experiment [7], in experiment [8], in experiment [9], in experiment [10], in [11] and in experiment [18] was “inactive” throughout. Moreover, the Potency entry in experiment [13], in experiment [14], in experiment [15], in experiment [16] and in [17] was “inactive” in each case.
With `O=C1CCc2cc(OCCCCc3nnnn3C3CCCCC3)ccc2N1`, the Potency result in experiment [1], in [2], in [3], in experiment [19], in experiment [5] and in experiment [6] was “inactive” each time. For the same compound, the Potency entry in experiment [7], in [8], in [9], in [10], in experiment [18] and in experiment [12] was “inactive” throughout. The Potency entry in experiment [13], in experiment [14], in experiment [15] and in experiment [16] was “inactive” each time. Moreover, the figures for the Potency in experiment [11] and in [17] were 21.1 µM (active) and 10.6 µM (active), respectively.
As to `c1ccsc1`, the Potency entry in experiment [1], in [2], in [3], in experiment [4], in experiment [5] and in experiment [6] was “inactive” throughout. Besides, the Potency entry in experiment [8], in experiment [9], in [10], in [20], in [11] and in experiment [12] was “inactive” each time. The Potency entry in experiment [13], in [14], in experiment [16] and in experiment [17] was “inactive” each time.
Regarding `CCCCCCCCCCCCCCCC[N+](C)(C)CC`, the Potency entry in experiment [1], in experiment [7], in experiment [9], in experiment [18], in [13] and in experiment [16] was “inactive” in each case. The Potency in experiment [2] was 17.4 µM (active) and 19 µM (active); in [3], 55.1 µM (active) and 23.9 µM (active); in experiment [4], 8.74 µM (active) and 4.77 µM (active); in [5] it was 21.9 µM (active); in [6] it was 55.1 µM (active); in [8], 55.1 µM (active) and 19 µM (active). In addition, the Potency was 27.4 µM (active) and 26.6 µM (active) in [11]; 68.8 µM (active) in experiment [14]; 54.6 µM (active) and inactive in experiment [15]; 6.88 µM (active) and 15 nM (active) in [17].
`CC(C)CCOC(=O)/C=C/c1ccccc1`: the Potency entry in [1], in experiment [2], in experiment [3], in experiment [4], in experiment [5] and in [6] was “inactive” each time. In addition, the Potency entry in [7], in experiment [8], in experiment [9], in experiment [10], in experiment [11] and in [13] was “inactive” each time. Moreover, the Potency result in experiment [14], in experiment [15], in experiment [16] and in [17] was “inactive” in each case.
As for `CC(C)(C)c1ccc(C(O)CCCN2CCC(C(O)(c3ccccc3)c3ccccc3)CC2)cc1` (stereo unspecified), the Potency entry in experiment [1], in [18], in experiment [12], in experiment [15] and in experiment [16] was “inactive” throughout. For the same compound, the Potency in [2] was 5.35 µM (active); in experiment [3] it was 21.3 µM (active); in experiment [19] it was 7.56 µM (active); in experiment [4] it was 5.35 µM (active); in [5], 8.49 µM (active); in experiment [6] it was 13.4 µM (active). The Potency in experiment [8] is 15.1 µM (active); in experiment [10], 16.8 µM (active); in experiment [14], 26.6 µM (active).
With `Cc1cc(=O)oc2cc(O)cc(O)c12`, the Potency result in experiment [1], in experiment [2], in experiment [3], in [19], in [4] and in experiment [5] was “inactive” each time. Also, the Potency entry in [7], in experiment [8], in [9], in experiment [10], in experiment [20] and in experiment [15] was “inactive” each time. Moreover, in experiment [16], the Potency result was “inactive”. The Potency in experiment [17] is 21.8 µM (active).
For the compound `CC[N+](CC)(CC)CCOC(=O)C(C1CCCC1)C1CCCC1`, the Potency result in experiment [1], in experiment [2], in [3], in experiment [19], in experiment [5] and in experiment [6] was “inactive” in each case. The Potency result in experiment [7], in experiment [8], in experiment [9], in [12], in experiment [13] and in [14] was “inactive” in each case. Further, the Potency entry in experiment [16] and in experiment [17] was “inactive” throughout. The PLD induction in experiment [18] was 0.0817% [at 7.66 µM] (inactive).
As to `O=C1c2ccccc2C(=O)N1SC1CCCCC1`, the Potency entry in [1], in experiment [3], in experiment [9], in experiment [10], in [12] and in experiment [13] was “inactive” in each case. For the same compound, the Potency entry in experiment [15] and in [16] was “inactive” in each case. Moreover, the Potency in experiment [2] was 24.5 µM (active); in [19] it was 38.9 µM (active); in experiment [4], 34.6 µM (active) and 34.7 µM (active); in [5], 38.9 µM (active); in [6] it was 43.6 µM (active); in experiment [11], 61.1 µM (active). Further, the Potency in experiment [14] was 30.6 µM (active); in [17] it was 15.3 µM (active).
Take `COC(=O)c1ccccc1C`: the Potency result in experiment [1], in experiment [2], in experiment [3], in experiment [4], in [5] and in experiment [6] was “inactive” throughout. The Potency result in experiment [7], in experiment [8], in experiment [9], in experiment [10], in [11] and in experiment [12] was “inactive” throughout. In addition, the Potency entry in [13], in experiment [14], in experiment [15], in experiment [16] and in experiment [17] was “inactive” throughout.

The record behind these values is PubChem BioAssay (Tox21).
